# Screens deposited in PubChem by National Center for Advancing Translational Sciences (NCATS).
# Rows were chosen to be rich in hits. Some 3.9% of all compounds tested hit in one or more screens of this group.
# USP2a block: qHTS Assay for Inhibitors of Ubiquitin-specific Protease USP2a Using CHOP2 as the Reporter | Ubiquitin carboxyl-terminal hydrolase 2 (Homo sapiens), O75604 | USP2 core, Ub-CHOP2 coupled fluorogenic reporter, 485/531 | Potency, µM (series often up to 38.3 µM), inactives show at the highest dose activity change, negative = inhibition, most hits filed as inhibitors | 330,000 compounds, 0.01% hits | AID 463254, 2010;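 note: potency is the fitted concentration of half-maximal effect; plate controls were DMSO wells for no effect and full inhibition by NEM control for full effect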
#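 USP2 core (10nM final) preincubated 30min RT with compound in 20mM Tris-HCl pH 8.0, 2mM CaCl2, 2mM beta-mercaptoethanol, 0.05% CHAPS; 25nM Ub-CHOP2 plus 25nM reporter substrate added, fluorescence (Ex485/Em531) read after 60min.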
# D1 antag: Antagonist of Human D 1 Dopamine Receptor: qHTS. HEK293 TREx D1 cells, calcium flux, dopamine EC80; active compounds read low. AID 504652, 2011. D(1A) dopamine receptor (Homo sapiens), P21728. activity change, negative = inhibition, % at 10 µM. 360,000 compounds, 3.2% hits; in the data active = activity change below about -30%; note: % is set by controls: 0 for no effect and ±100 for the full control effect
#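 Tetracycline-induced HEK293 T-REx cells with force-coupled D1 receptor were loaded with a no-wash calcium dye. Compound was added after a 10 s baseline and read kinetically for 180 s; EC80 dopamine was then added and calcium flux followed another 180 s.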
# D1 potentiator: Potentiators of Human D1 Dopamine Receptor: qHTS. D(1A) dopamine receptor (Homo sapiens), P21728. HEK293 TREx D1 cells, calcium flux, dopamine EC20 potentiation. potentiation, % at 10 µM. 360,000 compounds, 0.036% hits. AID 504651, 2011; in the data active = potentiation above about 30%; note: 0% is about no effect
# D1 agonist: Allosteric Agonists of the Human D1 Dopamine Receptor: qHTS; D(1A) dopamine receptor (Homo sapiens), P21728; HEK293 T-REx D1 cells, calcium flux, agonist mode; activation, % at 2 µM; 360,000 compounds, 1% hits; in the data active = activation above about 30%; note: 0% is about no effect
#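 Tetracycline-induced HEK293 TREx D1 cells, force-coupled to calcium signalling, were dye-loaded with a no-wash calcium kit. Compound was pin-added after a 10 s baseline. Fluorescence was read kinetically at 1 cycle/s for 180 s, with calcium rises flagged as agonism.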
# GALK inhibitor: qHTS Assay for Inhibitors of Human Galactokinase (GALK); P51570; Purified GALK, Kinase-Glo residual ATP luminescence; Potency, µM (doses to about 57.5 µM), without a hit: at the top dose activity change, negative = inhibition, actives largely listed as inhibitors; 270,000 compounds, 0.007% hits; AID 1868, 2009; note: potency is the fitted concentration of half-maximal effect; % is set by controls: 0 for no effect and ±100 for the full control effect
# Target sequence (P51570 whole entry, looked up): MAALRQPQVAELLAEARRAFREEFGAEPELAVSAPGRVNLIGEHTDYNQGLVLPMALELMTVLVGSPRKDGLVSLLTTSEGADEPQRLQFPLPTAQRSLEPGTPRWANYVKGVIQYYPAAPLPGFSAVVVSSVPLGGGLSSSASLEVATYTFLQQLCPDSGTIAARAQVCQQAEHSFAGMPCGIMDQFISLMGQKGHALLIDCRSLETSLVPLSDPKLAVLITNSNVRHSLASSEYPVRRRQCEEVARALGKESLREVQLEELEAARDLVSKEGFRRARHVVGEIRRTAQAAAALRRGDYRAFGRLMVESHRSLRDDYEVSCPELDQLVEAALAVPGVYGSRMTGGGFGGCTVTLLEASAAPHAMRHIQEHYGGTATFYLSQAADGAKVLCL
#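 5 nM enzyme, 35 uM ATP, 100 uM galactose, 20 mM HEPES pH8.0, 5 mM MgCl2; 1 h RT; residual ATP by Kinase-Glo Plus luminescence, qHTS format.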
# Eya2 phos inh: qHTS Assay for Inhibitors of the Phosphatase Activity of Eya2; 330,000 compounds, 0.006% hits; recombinant Eya2, OMFP fluorescence dephosphorylation (OMFP is methylfluorescein phosphate); Protein phosphatase EYA2 (Homo sapiens), O00167; Potency, µM (series often up to 76.9 µM), for the others: top-dose activity, negative = inhibition, hits mostly inhibitors; note: potency is the fitted concentration of half-maximal effect; % is set by controls: 0 for no effect and ±100 for the full control effect
#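 Eya2 protein (added as 0.2 uM solution) was preincubated with compound for 10 min at ambient temperature in 50 mM HEPES pH 7.5, 50 mM NaCl, 5 uM MgCl2, 0.05% BSA, 1 mM DTT. OMFP (added at 50 uM) then reacted 10 min; fluorescence read at 485/525 nm.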
# The depositor's hits bear a star; u = inconclusive; x = no result given; ! = not active in a repeat. Unless noted, calls come from the whole dose curve; as a rule, active = well fitted inhibition curve with a large enough effect; inconclusive = small, poorly fitted or top-dose-only effect, or effect the other way; inactive = flat fitted curve, though single readings scatter.
SMILES,USP2a block,D1 antag,D1 potentiator,D1 agonist,GALK inhibitor,Eya2 phos inh
O=C(NCc1ccccc1Cl)c1ccc2c(c1)nnn2C1CCCC1,x,-34.1*,-4.3,6.6,x,x
CN1CCN(c2ccc(S(=O)(=O)N3CCCCC3)cc2NC(=O)Cc2ccc(Cl)cc2)CC1,4.2%,-14.2,5.3,91.3*,0.0%,3.5%
COc1ccccc1NC(=O)Cn1c(=O)n(CCC(=O)NCC2CCCO2)c(=O)c2cc(OC)c(OC)cc21 (stereo not drawn),x,-0.4,1.2,0.7,x,x
O=C(C1CCCO1)N1N=C(c2ccc(Br)cc2)CC1c1ccco1 (stereo not drawn),2.5%,-71.4*,-4.2,1.8,0.3%,-10.5%
O=C(O)CCC(=O)N1CCN(c2nc3ccccc3s2)CC1,2.7%,-69.0*,1.8,-0.2,-0.3%,6.8%
O=C(O)/C=C\C(=O)Nc1ccc(Oc2ccc(Br)cc2)cc1,2.2%,-30.6*,-3.5,-0.9,3.1%,11.1%
CC1CCc2c(cc(-c3ccccc3)n2-c2ccc(C(=O)NC(C)C)cc2)C1 (stereo not drawn),x,-39.4*,-5.0,7.0,x,x
CN(C)c1ccc(C(CNC(=O)c2ccc(C(C)(C)C)cc2)N2CCCC2)cc1 (stereo not drawn),x,-9.2,3.2,37.5*,x,x
COC(=O)c1ccccc1NC(=O)CSc1nc2sc3c(c2c(=O)[nH]1)CCCC3,x,-11.3,-2.5,-1.1,x,x
COCCNCCOCCOc1ccc(Cl)c(C)c1,2.4%,x,-3.1,32.0*,-0.4%,10.6%
O=C(CSc1cccc[n+]1[O-])NC1CCCCCCC1,-0.4%,2.7,-2.4,3.9,0.4%,u
COc1cccc(C(=O)Nc2cccc(-c3cn4ccsc4n3)c2)c1OC,x,-4.3,2.4,-0.2,x,x
Cc1ccc2nc(-c3ccc(NC(=O)COC(=O)c4ccc([N+](=O)[O-])o4)cc3)sc2c1,2.6%,7.2,-4.8,1.2,-0.1%,-0.2%
CC(=O)c1c(C)oc2ccc(N(C(=O)c3ccncc3)S(=O)(=O)c3ccccc3)cc12,3.4%,-5.6,-3.5,0.6,12.8%,-4.8%
C#CC(C)(C)NS(=O)(=O)c1cc(-c2nnc(Nc3ccc(C)cc3)c3ccccc23)ccc1C,x,-15.4,-3.5,4.6,x,x
CCC1CCCCN1CCCNC(=O)CN1C(=O)COc2ccc(S(=O)(=O)N3CCOCC3)cc21 (stereo not drawn),-2.0%,-38.0*,1.0,0.4,-4.4%,-9.2%
COc1ccc(OC(C)c2nc3ccccc3[nH]2)cc1 (stereo not drawn),x,-32.6*,7.7,0.0,x,x
CC(C)Cc1csc(NC(=O)c2ccc(Cl)cc2)c1C(=O)O,3.1%,-31.3*,-3.8,16.7,-2.4%,8.3%
COc1ccc(-c2nc(CSCC(=O)N3CCN(c4ccc(F)cc4)CC3)c(C)o2)cc1,x,-33.0*,1.3,4.4,x,x
O=C(Nc1ccc(N2CCOCC2)c(Cl)c1)c1ccc(Cl)cc1,-0.5%,-30.6*,-5.0,13.6,-2.0%,3.4%
O=C(Nc1ccc(CN2CCOCC2)cc1)c1ccc(Cl)cc1,2.0%,6.8,3.5,12.0,0.0%,-5.3%
O=C(COC(=O)CNC(=O)C1CCCCC1)Nc1ccccc1,1.5%,x,x,x,x,3.7%
O=C(CCn1cnnn1)N1CCCC(Nc2ccc(F)cc2)C1 (stereo not drawn),1.3%,-35.2*,-3.7,10.6,-7.4%,-10.2%
Cn1c(SCC(=O)Nc2ccccc2F)nc2c([nH]c3ccccc32)c1=O,x,2.7,-3.1,0.4,x,x
CCc1ccc2ncc3c(-c4ccccc4)nn(-c4ccccc4)c3c2c1,x,14.1,11.9,8.8,x,x
SMILES,USP2a block,D1 antag,D1 potentiator,D1 agonist,GALK inhibitor,Eya2 phos inh
O=S(=O)(Nc1cc(Cl)ccc1-n1cncn1)c1cc(Br)ccc1Br,0.3%,-33.3*,-10.3,21.5,x,-18.0%
CCOC(=O)c1ccccc1NC(=O)c1cc2c(=O)oc3ccc(C)cc3c2s1,x,0.8,-2.1,2.2,x,x
O=c1oc(-c2ccco2)nc2ccccc12,0.2%,-38.5*,-5.7,2.1,2.3%,24.3%
Fc1c(F)c(C(F)(F)F)c(F)c(F)c1N/N=C\c1cccs1,1.6%,-33.9*,-3.9,12.0,-0.8%,14.6%
O=C(CCCc1ccccc1)Nc1ccnn1C1CCN(Cc2ccccc2)CC1,3.2%,-4.3,-4.4,33.6*,-4.0%,4.2%
COC(=O)c1ccc(NC(=O)CC2C(=O)N(c3ccccc3)C(=O)N2C2CCCC2)cc1 (stereo not drawn),x,-0.3,-0.6,2.9,x,x
CC1CCN(CCOCCSc2ccc(Cl)cc2)CC1,-0.6%,-44.4*,-1.9,21.0,3.7%,-2.9%
Cc1cc2[nH]c(=O)c(=O)[nH]c2cc1S(=O)(=O)N1CCN(c2cccc(C(F)(F)F)c2)CC1,-12.4%,-62.2*!,-8.7,1.5,-2.1%,-11.8%
Cc1nn(Cc2ccccc2)c2sc(C(=O)N3CCN(Cc4ccc5c(c4)OCO5)CC3)cc12,x,-31.0*,-12.9,1.6,2.8%,x
Fc1ccc(Nc2ccc(-c3ccc(F)cc3)nn2)cc1,-1.8%,-44.8*,-8.3,2.0,-0.7%,2.9%
CCOC(=O)c1[nH]c2c(c1Cc1ccccc1)C(=O)CC(c1ccc(OC)cc1)C2 (stereo not drawn),x,-0.3,0.1,4.3,x,x
COc1ccc(NC(=S)N(CCc2ccc(OC)c(OC)c2)Cc2ccccn2)cc1,0.9%,-5.7,0.8,1.6,5.7%,12.2%
Cc1oncc1C(=O)Nc1ccc2ccccc2c1,-0.7%,12.9,-5.0,3.7,-3.5%,5.4%
Cc1cc(OCC(=O)Nc2ccc(-c3nc4cc(Cl)ccc4o3)cc2)cc(C)c1Cl,x,5.5,-1.9,-1.9,x,x
COCCCNCCCCOc1ccc(Br)cc1C,-0.6%,-35.3*,-17.9,37.3*,3.7%,0.5%
O=C(COc1ccc2ccc(=O)oc2c1)Nc1ccc(CCO)cc1,4.3%,-49.4*,-3.0,2.5,0.7%,-4.0%
COc1ccc(NC(=O)C2=C(C)Nc3nc(SCc4ccccc4)nn3C2c2cc(OC)ccc2OC)cc1 (stereo not drawn),x,5.7,-4.0,3.0,x,x
